This is part of a sample that, as a whole, favours compounds with a hit. Of some 79,000 tested, about 15% had one in any assay. Values without a mark were called inactive. Rule as the data show it: active = growth inhibition above about 70%; inactive = the rest.
Assay: NCI Yeast Anticancer Drug Screen. Data for the cln2 rad14 strain (AID 165);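 also: 0% = growth equal to vehicle treated cultures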
Conditions: S. cerevisiae cln2 rad14 strain, stronger effect = higher value; at 50.0 µM unless noted
Procedure, shortened: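 Yeast carrying cln2 and rad14 alterations (cell cycle control and DNA damage repair) were exposed to compounds. Growth inhibition was measured against vehicle-treated controls.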

| Structure (SMILES) | growth inhibition [%] |
| --- | --- |
| COc1cc2c(cc1OCc1ccccc1)C(Cc1cc(Br)sc1Br)=NCC2 | 50.3 |
| C=C(NC(=O)C(c1ccccc1)c1ccccc1)C(=O)O | -25.1 |
| NC(=S)/N=C/C=C\c1ccccc1 | 0.35 |
| COC(OC)C(C)=O | -16.9 |
| Cc1[nH]n(-c2ccc(Cl)cc2)c(=O)c1N=Nc1cccc(C(F)(F)F)c1 | 7.45 |
| NC(Cc1ccc2nc3c4ccccc4c(=O)cc-3oc2c1)C(=O)O (centres undefined) | 19.3 |
| Cc1cccc[n+]1C | -19.2 |
| Cc1ccc(-c2ccc(C)cc2C(=O)O)c(C(=O)O)c1 | -28.1 |
| CC(=O)N1C(=O)CC23c4cccc([N+](=O)[O-])c4C(=O)N2CCCN13 (centres undefined) | 10.6 |
| CCCCCCOc1ccccc1CO | 2 |
| Cc1ccccc1C(=O)c1ccccc1C | -34 |
| O=c1[nH]c(Br)nc2c(N3CCCCC3)c[nH]c12 | 4.35 |
| COc1ccc(-c2cc(-c3ccco3)c(C#N)c(=O)[nH]2)cc1 | 14.2 |
| [O-]c1nn(-c2ccccc2)n[n+]1-c1ccccc1 | -25 |
| O=C(CCl)Nc1cc2ccccc2oc1=O | 41 |
| CCOC(=O)c1ccc(NC(=O)Nc2cc(Cl)ccc2C)cc1 | 6.4 |
| CCN(CC)Cc1cc(O)ccc1NCCCNc1ccnc2cc(Cl)ccc12 | 16.4 |
| C/C(=N\NS(=O)(=O)c1ccc(C)cc1)c1cccs1 | 4.2 |
| Nc1ccccc1[N+](=O)[O-] | -15.7 |
